Here are results for seven molecules from PubChem BioAssay (NCATS).

Assay [1] has as its target Lysosomal acid glucosylceramidase (Homo sapiens) (UniProt P04062). Kind of assay: Glucocerebrosidase-p2 (AID 348; in the data active = potency below about 10 µM; also: potency is read from the fitted curve at half-maximal effect). The note with it: purified GBA, blue fluorogenic substrate, 40 min. The method in brief:
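Normal human glucocerebrosidase (0.2 nM) with blue fluorogenic substrate (80 uM final) in citrate/phosphate pH 5.9 with 10mM sodium taurocholate, 0.01% tween-20; 40 min RT, NaOH/glycine stop; fluorescence Ex 365/Em 440; AC50 from a titration from 0.6 nM upwards.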

Assay [2] in a line: AP1 Signaling Pathway (AID 357).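 Also: ME-180 reporter cells stimulated with EGF at its EC50 level; % is scaled to controls: 0 for no effect and ±100 for the full control effect.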 The note with it: ME-180 AP-1-bla reporter, EGF-induced, beta-lactamase ratio, 5 h; at 7.69 µM (top of the series) unless noted. An outline of the steps: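 Beta-lactamase reporter under AP-1 response element, ME-180 background. Stimulus: EC50 EGF. Compound exposure 5 h, 37 °C. Detection: CCF4, 2.5 h RT, 460/530 nm. Values: AC50 from titration.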

The target in assay [3] is Cytochrome P450 1A2 (Homo sapiens) (UniProt P05177). Kind of assay: p450-cyp1a2 (AID 410; calls by dose curve; also: potency is read from the fitted curve at half-maximal effect;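 as to activity change, negative = inhibition: -100% = full effect of reference inhibitor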). As to conditions: recombinant CYP1A2, luciferin-ME demethylation, luminescence; series mostly up to 11.4 µM. The method in brief:
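Read-out is luminescence from luciferin produced by CYP1A2 demethylation of Luciferin-ME (100uM, at Km). Detection reagent stopped the 60 min NADPH-dependent reaction; signals were normalized to 57 uM furafylline.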

Assay [4] in a line: Stat Signaling Pathway (AID 446).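 Also: ME-180 cervical cancer cells given 40 pM IL-6 alongside compound; SIE-controlled beta-lactamase reporter measured as 460/530 nm FRET emission ratio; % is scaled to controls: 0 for no effect and ±100 for the full control effect.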 The note with it: ME-180 SIE beta-lactamase reporter, IL-6 stimulated, 5 h; at 7.69 µM (top of the series) unless noted. An outline of the steps: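 Overnight-plated ME-180 cells bearing a STAT Inducible Element beta-lactamase reporter; 5 h co-exposure to compound and 40 pM IL-6; values normalized to 300 pM IL-6 and 125 nM JAK inhibitor controls.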

For assay [5], the target named is Glucocorticoid receptor (Homo sapiens) (UniProt P04150). The experiment in a line: GR-GFP Redistribution (AID 450;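 active = compounds whose dose series gives a full or clear partial fitted curve of increased nuclear translocation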; also: potency is read from the fitted curve at half-maximal effect). As to conditions: U2OS GR-GFP nuclear translocation, laser cytometry, 2 h.
Glucocorticoid receptor (Homo sapiens), sequence (P04150 whole entry, looked up): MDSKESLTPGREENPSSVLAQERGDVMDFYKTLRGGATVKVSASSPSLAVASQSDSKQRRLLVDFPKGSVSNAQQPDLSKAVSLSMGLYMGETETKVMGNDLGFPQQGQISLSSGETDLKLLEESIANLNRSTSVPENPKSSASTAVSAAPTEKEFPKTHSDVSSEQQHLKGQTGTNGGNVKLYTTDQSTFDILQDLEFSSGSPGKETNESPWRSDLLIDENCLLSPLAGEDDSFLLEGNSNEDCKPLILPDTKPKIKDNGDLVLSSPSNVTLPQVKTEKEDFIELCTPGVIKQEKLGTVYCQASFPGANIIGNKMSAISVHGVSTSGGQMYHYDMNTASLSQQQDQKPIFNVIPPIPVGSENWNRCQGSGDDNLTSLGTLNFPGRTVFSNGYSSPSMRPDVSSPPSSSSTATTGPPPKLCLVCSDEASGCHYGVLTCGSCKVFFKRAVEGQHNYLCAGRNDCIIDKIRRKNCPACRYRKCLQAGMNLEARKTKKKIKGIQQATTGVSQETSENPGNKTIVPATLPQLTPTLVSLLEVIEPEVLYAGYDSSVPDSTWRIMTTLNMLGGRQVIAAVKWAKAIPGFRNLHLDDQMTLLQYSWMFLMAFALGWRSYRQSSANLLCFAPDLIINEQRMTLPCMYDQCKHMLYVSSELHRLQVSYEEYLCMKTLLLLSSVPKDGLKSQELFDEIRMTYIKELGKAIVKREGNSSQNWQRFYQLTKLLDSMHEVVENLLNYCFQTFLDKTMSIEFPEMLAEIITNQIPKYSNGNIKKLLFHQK
For assay [6] the target is unchanged. The experiment in a line: GR-EFC Redistribution (AID 451; calls by dose curve; also: potency is read from the fitted curve at half-maximal effect). As to conditions: CHO-K1 GR-EFC translocation, beta-gal luminescence, 2 h. An outline of the steps:
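CHO-K1 cells stably expressing nuclear-localized β-gal enzyme acceptor and GR fused C-terminally to the enzyme donor fragment; ligand-driven nuclear translocation restores β-gal by complementation. Compounds titrated up to 46 uM final, 2 h at 37 °C; luminescence read.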

The target of assay [7] is Mitogen-activated protein kinase 10 (Mus musculus) (UniProt Q61831). The experiment in a line: JNK3 AlphaScreen Assay (AID 530).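 Also: kinase came from lysate of stimulated human HepG2 cells; signal reports phosphorylation of biotinylated GST-cJun 1-79 at Ser73 with 10 µM ATP; % is scaled to controls: 0 for no effect and ±100 for the full control effect.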 The note with it: JNK3 lysate, c-Jun phosphorylation; series mostly up to 11.4 µM. The method in brief:
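Biotinylated GST-cJun(1-79) served as substrate for JNK3 in HepG2 lysates stimulated with IL-1beta and TNF-alpha. ATP was 10 uM final, pH 7.6. Ser73 phosphorylation was quantified by AlphaScreen (680 nm excitation).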

Assay [8] addresses 3',5'-cyclic-AMP phosphodiesterase 4B (Homo sapiens) (UniProt Q07343). The experiment in a line: qHTS Assay for Inhibitors of PDE-IV (AID 607; active = well fitted activation curve with a large enough effect in the main read-out, with a control signal flat, not every such curve was filed as active; also: % of control where 0% means no effect). The note with it: HEK293 ACTOne CNG channel cells, membrane potential fluorescence; series mostly up to 22.9 µM. An outline of the steps:
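Live HEK293 cells with a modified cyclic nucleotide-gated (CNG) channel report intracellular cAMP via membrane-potential dye fluorescence (ex 535/em 590 nm). Endogenous PDE-IV was targeted. Compounds were tested at up to 22.9 uM final; RO 20-1724 100 uM served as control.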
In general terms: qHTS replaces the single test concentration by a dilution series.

In assay [9] the target is Cytochrome P450 3A4 (Homo sapiens) (UniProt P08684). The experiment in a line: qHTS Assay for Activators of Cytochrome P450 3A4 (AID 885; active = well fitted curve in the direction sought with a large enough effect; an effect the other way counts as inactive or inconclusive; also: nearly all actives have a fitted effect of over 65% in size). The note with it: recombinant CYP3A4, Luciferin-PPXE luminescence, 60 min; series mostly up to 11.4 µM. An outline of the steps: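 Using 20nM recombinant human CYP3A4 in potassium phosphate (200mM), substrate Luciferin-PPXE at 25uM, luminescent luciferin detection followed a 60-min RT NADPH reaction; data scaled to 57 uM ketoconazole.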
Cytochrome P450 3A4 (Homo sapiens), sequence (P08684 whole entry, looked up): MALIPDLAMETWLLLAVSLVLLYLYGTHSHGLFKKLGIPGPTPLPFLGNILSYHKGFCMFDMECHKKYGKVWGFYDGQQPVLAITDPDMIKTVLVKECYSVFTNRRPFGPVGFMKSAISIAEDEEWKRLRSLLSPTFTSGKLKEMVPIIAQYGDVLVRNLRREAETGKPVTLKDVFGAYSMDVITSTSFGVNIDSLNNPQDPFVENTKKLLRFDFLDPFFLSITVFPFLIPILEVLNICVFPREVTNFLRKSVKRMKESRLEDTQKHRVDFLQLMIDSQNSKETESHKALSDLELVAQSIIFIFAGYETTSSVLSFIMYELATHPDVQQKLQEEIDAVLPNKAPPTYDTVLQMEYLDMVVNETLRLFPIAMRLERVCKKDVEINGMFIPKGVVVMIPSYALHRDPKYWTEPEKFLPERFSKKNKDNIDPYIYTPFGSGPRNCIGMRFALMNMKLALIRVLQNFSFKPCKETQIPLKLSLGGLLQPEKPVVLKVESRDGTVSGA

For assay [10], the target named is Cytochrome P450 2D6 (Homo sapiens) (UniProt P10635). Kind of assay: qHTS Assay for Inhibitors and Substrates of Cytochrome P450 2D6 (AID 891; active = well fitted curve in the direction sought with a large enough effect; an effect the other way counts as inactive or inconclusive; also: potency is read from the fitted curve at half-maximal effect; nearly all actives have a fitted effect of over 60% in size). As to conditions: recombinant CYP2D6, luciferin-ME EGE luminescence; series mostly up to 11.4 µM. An outline of the steps: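 Luminescent read-out of luciferin formed by 5 nM human CYP2D6 demethylating 30 uM Luciferin-ME EGE (Km level) over 60 min at room temperature after NADPH regeneration addition. Data normalized to full inhibition by 1.43 uM quinidine.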
Cytochrome P450 2D6 (Homo sapiens), sequence (P10635 whole entry, looked up): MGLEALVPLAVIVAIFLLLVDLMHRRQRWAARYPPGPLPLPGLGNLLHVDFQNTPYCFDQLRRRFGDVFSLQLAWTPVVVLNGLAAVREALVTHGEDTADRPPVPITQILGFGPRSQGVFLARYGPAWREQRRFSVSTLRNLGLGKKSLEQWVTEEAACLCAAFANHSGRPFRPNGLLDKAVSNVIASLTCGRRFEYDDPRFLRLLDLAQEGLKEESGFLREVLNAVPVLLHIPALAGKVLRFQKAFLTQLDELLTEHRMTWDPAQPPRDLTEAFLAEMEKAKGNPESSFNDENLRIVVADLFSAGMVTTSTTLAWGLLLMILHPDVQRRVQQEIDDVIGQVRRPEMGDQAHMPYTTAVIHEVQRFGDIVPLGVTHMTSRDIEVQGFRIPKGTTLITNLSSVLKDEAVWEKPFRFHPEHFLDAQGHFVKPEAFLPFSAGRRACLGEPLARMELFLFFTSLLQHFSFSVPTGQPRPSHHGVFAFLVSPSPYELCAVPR

The nature of assay [11]: qHTS Assay for Identification of Small Molecule Agonists for Hypoxia Response Element Signaling Pathway (AID 914; active = well fitted activation curve with a large enough effect in the signal ratio, with a control signal flat, not every such curve was filed as active; the % refers to the signal ratio; also: % of control where 0% means no effect). The note with it: ME-180 (cervical carcinoma) HRE-bla reporter, beta-lactamase ratio, CoCl2, 17 h; activation: active compounds read high. An outline of the steps: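 Read-out: CCF4 FRET ratio of 460nm to 530nm emission (excitation 405nm) after 2.5 hours at room temperature, taken from HRE-bla ME-180 cells that had been exposed to compound and EC50 CoCl2 for 17 hours.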

The target of assay [12] is Cytochrome P450 2C19 (Homo sapiens) (UniProt P33261). Kind of assay: qHTS Assay for Inhibitors and Substrates of Cytochrome P450 2C19 (AID 899; active = well fitted curve in the direction sought with a large enough effect; an effect the other way counts as inactive or inconclusive; also: nearly all actives have a fitted effect of over 60% in size; also: potency is read from the fitted curve at half-maximal effect; as to activity, negative = inhibition: % is scaled to controls: 0 for no effect and ±100 for the full control effect). As to conditions: recombinant CYP2C19, luciferin-H EGE luminescence; series mostly up to 11.4 µM. The method in brief: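 In 50mM KPO4, the reaction held 5nM enzyme and KM-level (10uM) Luciferin-H EGE; it ran 60 min at 37C after NADPH regeneration and a 10 min compound preincubation. Luminescence values were scaled to 57uM ketoconazole as complete inhibition.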
Cytochrome P450 2C19 (Homo sapiens), sequence (P33261 whole entry, looked up): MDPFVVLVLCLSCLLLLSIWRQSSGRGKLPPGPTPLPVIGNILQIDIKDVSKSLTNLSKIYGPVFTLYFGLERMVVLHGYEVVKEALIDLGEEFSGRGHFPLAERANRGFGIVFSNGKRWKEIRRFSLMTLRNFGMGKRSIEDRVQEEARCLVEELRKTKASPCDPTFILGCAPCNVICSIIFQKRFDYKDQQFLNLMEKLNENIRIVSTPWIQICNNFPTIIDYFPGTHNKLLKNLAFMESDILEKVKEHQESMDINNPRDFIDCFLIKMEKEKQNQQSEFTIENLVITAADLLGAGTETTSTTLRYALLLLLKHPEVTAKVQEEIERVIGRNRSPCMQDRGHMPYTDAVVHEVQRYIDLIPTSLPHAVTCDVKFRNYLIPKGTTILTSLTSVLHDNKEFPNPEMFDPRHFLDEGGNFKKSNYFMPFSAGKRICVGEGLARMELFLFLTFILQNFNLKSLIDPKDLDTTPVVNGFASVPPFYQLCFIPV

Assay [13] has as its target Cytochrome P450 3A4 (Homo sapiens) (UniProt P08684). The experiment in a line: qHTS Assay for Inhibitors and Substrates of Cytochrome P450 3A4 (AID 884; active = well fitted curve in the direction sought with a large enough effect; an effect the other way counts as inactive or inconclusive; also: potency is read from the fitted curve at half-maximal effect; nearly all actives have a fitted effect of over 50% in size). The note with it: recombinant CYP3A4, Luciferin-PPXE luminescence; series mostly up to 57.1 µM. An outline of the steps:
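Luminescent readout of luciferin produced by CYP3A4 (20 nM) dealkylation of Luciferin-PPXE, 25 uM (its KM). NADPH-driven reaction ran 60 min at RT after 10 min compound preincubation; data scaled to 57 uM ketoconazole as 100% inhibition.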

Assay [14] can be described thus: Confirmation and Secondary Assay for Modulators of Hemoglobin Beta Chain Splicing at IVS2 654 locus (AID 910; active = well fitted curve in the direction sought with a large enough effect; an effect the other way counts as inactive or inconclusive;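 also: per-well total GFP intensity by laser scanning cytometry after 2-day treatment; % of control where 0% means no effect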). The note with it: HeLa EGFP-654 splicing reporter, GFP fluorescence, 48 h; series mostly up to 38.3 µM. The method in brief: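 HeLa cells stably carrying EGFP interrupted by mutant beta-globin IVS2-654 intron (CMV-driven) were treated with compound for 2 days at 37C; corrected splicing was scored as total peak GFP intensity per well (488 nm excitation, 500-520 nm emission).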

Assay [15] is described as follows: Confirmation and Secondary Assay for Modulators of Hemoglobin Beta Chain Splicing at IVS2 705 locus (AID 930; active = well fitted curve in the direction sought with a large enough effect; an effect the other way counts as inactive or inconclusive;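 also: HeLa cells stably expressing the EGFP-705 splicing reporter; GFP fluorescence per well restored by corrected splicing of the IVS2-705 intron in EGFP; % of control where 0% means no effect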). As to conditions: HeLa EGFP-705 splicing reporter, GFP fluorescence, 48 h; series mostly up to 38.3 µM. An outline of the steps: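 HeLa EGFP-705 reporter; 500 cells/well, o/n 37C 5% CO2; cpd 2 d; 488 ex/500-520 em laser scan; total peak GFP intensity/well. Ref: 500 nM […] antisense PNA.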

A number with no mark means an inactive call. Results filed as inconclusive are left out. Calls of active or inactive are those of the source. Unless noted, calls follow the shape of the dose curve; as a rule, active = well fitted curve in either direction with a large enough effect (not every such curve was filed as active); inconclusive = small, poorly fitted or top-dose-only effect, or another doubt; inactive = flat fitted curve, though single readings scatter.

Lysosomal acid glucosylceramidase (Homo sapiens), sequence (P04062 whole entry, looked up): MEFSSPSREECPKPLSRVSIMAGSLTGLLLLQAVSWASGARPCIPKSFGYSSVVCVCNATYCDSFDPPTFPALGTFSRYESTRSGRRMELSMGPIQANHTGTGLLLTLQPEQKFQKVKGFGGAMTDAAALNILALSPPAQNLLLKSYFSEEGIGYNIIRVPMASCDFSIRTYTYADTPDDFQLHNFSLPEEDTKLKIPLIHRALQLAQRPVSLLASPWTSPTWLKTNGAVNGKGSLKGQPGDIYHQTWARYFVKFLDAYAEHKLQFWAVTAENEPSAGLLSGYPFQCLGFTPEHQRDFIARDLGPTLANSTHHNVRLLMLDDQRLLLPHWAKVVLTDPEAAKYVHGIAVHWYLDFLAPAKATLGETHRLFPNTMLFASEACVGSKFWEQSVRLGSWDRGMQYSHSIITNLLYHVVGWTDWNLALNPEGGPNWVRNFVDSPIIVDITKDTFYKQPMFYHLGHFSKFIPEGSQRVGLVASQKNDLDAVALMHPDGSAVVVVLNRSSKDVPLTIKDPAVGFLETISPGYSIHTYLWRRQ
Cytochrome P450 1A2 (Homo sapiens), sequence (P05177 whole entry, looked up): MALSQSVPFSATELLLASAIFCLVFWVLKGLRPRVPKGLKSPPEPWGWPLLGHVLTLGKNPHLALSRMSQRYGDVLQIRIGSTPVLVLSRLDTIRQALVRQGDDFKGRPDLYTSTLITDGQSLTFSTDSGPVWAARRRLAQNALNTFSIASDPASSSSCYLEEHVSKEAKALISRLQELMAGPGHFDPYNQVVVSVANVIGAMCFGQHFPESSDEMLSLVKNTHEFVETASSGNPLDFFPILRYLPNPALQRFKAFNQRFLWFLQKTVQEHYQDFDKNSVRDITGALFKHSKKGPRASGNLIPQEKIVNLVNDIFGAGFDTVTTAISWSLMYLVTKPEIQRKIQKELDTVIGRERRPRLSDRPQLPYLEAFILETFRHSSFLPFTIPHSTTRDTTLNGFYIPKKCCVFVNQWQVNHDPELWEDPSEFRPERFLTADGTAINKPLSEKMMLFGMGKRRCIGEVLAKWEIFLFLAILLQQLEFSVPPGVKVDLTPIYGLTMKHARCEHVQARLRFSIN
3',5'-cyclic-AMP phosphodiesterase 4B (Homo sapiens), sequence (Q07343 whole entry, looked up): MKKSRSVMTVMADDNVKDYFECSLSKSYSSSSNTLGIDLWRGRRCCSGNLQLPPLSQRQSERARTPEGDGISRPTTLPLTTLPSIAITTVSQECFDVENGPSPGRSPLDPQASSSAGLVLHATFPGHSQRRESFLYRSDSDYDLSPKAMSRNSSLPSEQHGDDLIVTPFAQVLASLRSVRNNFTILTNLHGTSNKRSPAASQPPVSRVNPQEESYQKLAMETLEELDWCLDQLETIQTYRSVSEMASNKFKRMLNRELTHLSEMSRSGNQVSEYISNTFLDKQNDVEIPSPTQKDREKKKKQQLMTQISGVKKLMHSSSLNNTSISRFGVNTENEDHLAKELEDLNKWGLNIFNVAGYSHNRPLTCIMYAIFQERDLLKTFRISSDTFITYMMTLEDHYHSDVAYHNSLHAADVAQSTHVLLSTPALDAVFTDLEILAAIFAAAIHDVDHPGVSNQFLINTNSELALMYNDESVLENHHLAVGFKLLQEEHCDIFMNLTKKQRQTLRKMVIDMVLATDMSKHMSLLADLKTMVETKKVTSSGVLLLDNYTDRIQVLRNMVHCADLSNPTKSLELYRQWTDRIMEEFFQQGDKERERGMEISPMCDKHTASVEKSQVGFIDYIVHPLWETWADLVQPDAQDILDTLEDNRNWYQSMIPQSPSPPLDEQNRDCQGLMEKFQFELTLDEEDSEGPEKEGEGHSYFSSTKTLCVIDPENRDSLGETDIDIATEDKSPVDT

On to `Cc1cc(C(C)(C)C)c(OCCCN2CCOCC2)c(C(C)(C)C)c1`, for which the Potency in assay [1] was more than 11.4 µM; in assay [5] it was more than 46 µM; in [6], more than 9.22 µM; in assay [10] it was 2 µM (active). The results for the activity change, negative = inhibition in assay [2] and in [3] were 3.87% and -17.7% [at 2.29 µM], respectively. Moreover, in assay [4], the activity, negative = inhibition is 0.456%. Moreover, the Potency result in assay [7], in assay [8] and in [9] was “inactive” throughout. Also, the activation in [11] was 1.57%.

Consider `O[C@H](CNc1ccccn1)c1ccccc1`, for which the Potency in assay [1] was more than 11.4 µM; in assay [5], more than 46 µM; in [6], more than 9.22 µM; in assay [10], 1.58 µM (active). For the same molecule, the activity change, negative = inhibition in assay [2] was 1.58%. Besides, the Potency entry in assay [3], in [7] and in assay [8] was “inactive” each time. Besides, in assay [4], the activity, negative = inhibition was 4.88%.

Consider `c1ccc(C[n+]2cccc(-c3cc4ccccc4[nH]3)c2)cc1`, for which the Potency was more than 11.4 µM in assay [1]; 1.26 µM (active) in assay [3]; more than 46 µM in [5]; more than 9.22 µM in assay [6]; 1.26 µM (active) in assay [10]. Moreover, in [2], the activity change, negative = inhibition was 2.74%. The activity, negative = inhibition in assay [4] was -0.473%. The Potency entry in assay [7] and in assay [8] was “inactive” in each case.

`C[C@H](CN(C)C)C(O)(c1ccccc1)c1ccccc1`: the Potency in [1] was more than 11.4 µM; in [5], more than 46 µM; in assay [6], more than 9.22 µM. In [2], the activity change, negative = inhibition was -8.88%. In addition, the Potency entry in [3], in assay [7], in assay [8] and in assay [12] was “inactive” in each case. The activity, negative = inhibition in assay [4] is 8.39%.

Regarding `CC1(C)N=C(N)N=C(N)N1c1cccc(OCc2cccc([N+](=O)[O-])c2)c1`, the Potency in [1] is more than 11.4 µM; in [3] it was 5.01 µM (active); in [5] it was more than 46 µM; in [6], more than 9.22 µM. The activity change, negative = inhibition in [2] is -5.25%. The activity, negative = inhibition in [4] was -5.32%. The Potency result in [7], in assay [8] and in [12] was “inactive” each time. Also, the activation in assay [11] was 5.31%.

As to `CC1CCN(CC(=O)N2c3ccccc3Sc3cc4ccccc4cc32)CC1`, the Potency in assay [1] is more than 11.4 µM; in assay [3] it was 3.98 µM (active); in [5], more than 46 µM; in [6], more than 9.22 µM; in assay [13], 3.98 µM (active); in [10], 3.98 µM (active). The Potency in assay [12] was 3.16 µM (active). Further, the activity change, negative = inhibition in assay [2] is 28.3%. For the same molecule, in [4], the activity, negative = inhibition was 9.28%. In addition, the Potency result in assay [7] and in [9] was “inactive” throughout.

On to `CN(C)c1ccc(-c2nc(Nc3ccncc3)c3ccccc3n2)cc1`, for which the Potency in [1] is 3.67 µM (active); in [3] it was 0.501 µM (active); in assay [5], more than 46 µM; in assay [6] it was more than 46 µM; in [13], 7.94 µM (active). The activity change, negative = inhibition in assay [2] was -10.7%. The activity, negative = inhibition in [4] is -28.2%. Moreover, the Potency entry in assay [8] and in [9] was “inactive” in each case. For the same molecule, the result in assay [14] and in assay [15] was inactive.
